Sampled rows, rich in hits. Any-hit rate of the full collection: about 1.4%.
TCR act: activators of T cell receptors; 330,000 tested, under 10 active; Potency, µM (doses to about 9.22 µM), hits mostly activators; primary human leukocytes, anti-CD3, IL-2 HTRF, 48 h; AID 504894
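IL-2 produced over 48 hr by a-CD3 bead-stimulated primary human leukocytes exposed to compounds was detected with a homogeneous time-resolved FRET immunoassay, 665nm acceptor signal after 320nm excitation.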
GLS inh: inhibitors of human glutaminase (GLS); GLS enzymatic activity, qHTS titration; O94925; Potency, µM (titrated, usually from 45.5 µM), most hits filed as inhibitors; 410,000 compounds, 0.21% hits
Target sequence (O94925 whole entry, looked up): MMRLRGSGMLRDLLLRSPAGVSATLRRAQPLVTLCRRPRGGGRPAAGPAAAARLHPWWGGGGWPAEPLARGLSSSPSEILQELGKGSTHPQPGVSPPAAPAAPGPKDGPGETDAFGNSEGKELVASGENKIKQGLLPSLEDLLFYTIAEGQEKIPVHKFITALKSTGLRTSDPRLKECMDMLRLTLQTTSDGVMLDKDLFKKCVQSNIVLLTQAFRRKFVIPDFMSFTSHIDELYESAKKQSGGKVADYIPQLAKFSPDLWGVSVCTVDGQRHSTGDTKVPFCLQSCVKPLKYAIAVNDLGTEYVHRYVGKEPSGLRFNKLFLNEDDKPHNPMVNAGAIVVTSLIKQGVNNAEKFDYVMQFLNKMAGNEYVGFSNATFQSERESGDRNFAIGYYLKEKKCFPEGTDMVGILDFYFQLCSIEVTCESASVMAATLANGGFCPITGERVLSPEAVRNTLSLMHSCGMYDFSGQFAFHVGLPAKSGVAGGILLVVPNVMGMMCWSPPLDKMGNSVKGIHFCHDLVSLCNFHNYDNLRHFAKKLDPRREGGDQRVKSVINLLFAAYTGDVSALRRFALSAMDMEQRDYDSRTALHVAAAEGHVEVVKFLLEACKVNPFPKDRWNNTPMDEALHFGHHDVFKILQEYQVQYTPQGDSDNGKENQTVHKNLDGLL
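Enzyme dispensed in phosphate buffer (45 mM, pH 8.2, 0.02% Tween-20), compounds pinned in, then 1 mM L-glutamine solution and the glutamate oxidase–HRP–Amplex Red mix added; fluorescence read immediately and again after 30 min at room temperature.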
p53 reactivator: mutant p53 re-activation in reporter cells; 320,000 compounds, 0.063% hits; H1299 p53-A138V BP100-luciferase reporter, luminescence, 24 h; Potency, µM (series often up to 92.2 µM), hits mostly activators; note: nearly all actives have a fitted effect of over 45% in size
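p53-null H1299 cells stably carrying temperature-sensitive p53-A138V and a BP100-luciferase reporter were pinned with compounds (4-point, 1:5 series) and held 24 hrs at 37 deg C. Luminescence was read 10 min after detection reagent.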
N370S GC mod: N370S glucocerebrosidase modulation, Gaucher chaperone candidate; Potency, µM (doses to about 59.4 µM), usual class: inhibitors; N370S GC spleen homogenate, 4MU-glucoside fluorescence; 330,000 compounds, 0.092% hits; P04062
BRCA1 expr up: BRCA1 expression activation | MCF7-BRCA1-FFLuc reporter, luminescence, 48 h; response scale: scaled: vehicle 0%, 10 µM genistein 100% | Potency, µM (doses to about 46.1 µM), hits mostly activators | 380,000 compounds, 1.1% hits | AID 624202; note: nearly all actives have a fitted effect of over 80% in size
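Activators of BRCA1 expression were detected as increased firefly luciferase luminescence in engineered MCF7 cells after 48 h compound incubation. Signals were scaled to genistein 10 microM as full activation.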
TSHR antagonist: human thyrotropin receptor antagonism. P16473. TSHR-expressing cells, TSH-stimulated cAMP HTRF, 2 h; hits give low values. activity change, negative = inhibition, % at 11.5 µM. 330,000 compounds, 0.2% hits;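 active = activity change below a set negative limit, meaning inhibition stronger than a set level, cut at about -70% in these data; inconclusive = activity change between two set negative limits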
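Freshly harvested TSHR cells receive pin-tooled compound, then EC80 TSH at 4nM final. After 2 hours at 37 deg C, antibody in lysis buffer and cAMP-d2 are added; 30 minutes at ambient temperature precede the HTRF read.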
Of the large screens only hits and unclear results are named; the others gave an inactive call. Unless noted, calls come from the whole dose curve; as a rule, active = well fitted curve in the direction sought with a large enough effect; inconclusive = small, poorly fitted or top-dose-only effect, or another doubt; inactive = no such curve, though single readings can be large; an effect the other way counts as inactive or inconclusive.

CN(C)c1ccc(/C=C2\C=Cc3ccccc32)cc1N	none (no result: TCR act, GLS inh, p53 reactivator, N370S GC mod, TSHR antagonist)
OC(c1ccc(F)cc1)c1nc(-c2cnc3ccccc3c2)cs1 (stereo not drawn)	BRCA1 expr up 11.2µM (no result: TCR act, p53 reactivator, N370S GC mod, TSHR antagonist)
CC(=O)NC(c1cccc(F)c1)c1nc(-c2cc3ccccc3o2)cs1 (stereo not drawn)	none (no result: TCR act, p53 reactivator, N370S GC mod, TSHR antagonist)
CCc1ccc(-n2c(C)cc(/C=N/NC(=O)c3ccncc3)c2C)cc1	none
COc1ccc(-n2nnnc2SCC(=O)NC2CCCC2)cc1OC	TSHR antagonist -91.7
CCn1c(O)c(C=Nc2ccccc2)sc1=S	p53 reactivator inconclusive, BRCA1 expr up 3.2µM
CCc1ccc(NC(=O)NCc2ccc3c(c2)OCO3)cc1	none
COc1cccc2c1NC(C(=O)O)C1CC=CC21 (stereo not drawn)	GLS inh 2.8µM
Cc1ccc(C(=O)O)cc1NC(=S)NC(=O)c1ccc(-c2ccc(Cl)cc2)o1	none
Cc1c(C(=O)N2CCCCC2)oc2ccc(Br)cc12	BRCA1 expr up inconclusive
Cc1cc(/C=N/NC(=O)c2cccc([N+](=O)[O-])c2)c(C)n1-c1ccccc1	BRCA1 expr up 13µM
CC1CCc2c(sc(NC(=O)c3cccs3)c2C(=O)O)C1 (stereo not drawn)	GLS inh inconclusive, p53 reactivator inconclusive
Cc1ccc2c(c1)C1C=CCC1C(C(=O)O)N2 (stereo not drawn)	none (no result: TCR act, GLS inh, BRCA1 expr up)
CC(C)NC(=O)CCC(=O)N1Cc2ccccc2Oc2ncccc21	none (no result: TCR act, p53 reactivator, N370S GC mod, BRCA1 expr up, TSHR antagonist)
O=C(NN=Cc1ccccc1O)c1cccc([N+](=O)[O-])c1	none (no result: p53 reactivator, N370S GC mod, TSHR antagonist)
CC1(C)CC(=O)C2=C(C1)NC(Nc1nc3ccccc3o1)=NC2c1cccc(O)c1 (stereo not drawn)	none (no result: TCR act, GLS inh, p53 reactivator, N370S GC mod, TSHR antagonist)
O=C(NCC1CC1)NC(=O)c1ccccc1F	BRCA1 expr up 13µM (no result: TCR act, p53 reactivator, N370S GC mod, TSHR antagonist)
OC(c1ccc(F)cc1)c1nc(-c2cc3ccccc3o2)cs1 (stereo not drawn)	BRCA1 expr up 1.78µM (no result: TCR act, p53 reactivator, N370S GC mod, TSHR antagonist)
Cc1cccc(OCC(=O)Nc2cc(-c3nc4cc(Cl)ccc4o3)ccc2C)c1	none (no result: TCR act, GLS inh, p53 reactivator, N370S GC mod, TSHR antagonist)
Cc1ccc(-c2cc(N)n(-c3ccc(F)cc3)n2)cc1	BRCA1 expr up 5µM
CCCCCCNC(=O)Nc1ccc(S(=O)(=O)Nc2ccc(CCNC[C@H](O)COc3ccc(O)cc3)cc2)cc1	N370S GC mod 7.9µM (no result: TCR act, GLS inh, p53 reactivator, BRCA1 expr up, TSHR antagonist)
CNC(=O)c1ccc2nc(-c3ccco3)c(-c3ccco3)nc2c1	none (no result: TCR act, GLS inh, p53 reactivator, N370S GC mod, TSHR antagonist)
COc1cc2c(c(OC)c1OC)-c1c(cc3c(c1OC)OCO3)CC(C)C(C)(O)C2 (stereo not drawn)	none (no result: TCR act, p53 reactivator, N370S GC mod, BRCA1 expr up, TSHR antagonist)
Cc1ccc(Nc2nnc(-c3ccc4c(c3)OCO4)o2)c(C)c1	p53 reactivator inconclusive, BRCA1 expr up 10µM
Cc1ccc(C(=O)NCc2ccc3c(c2)CCO3)cc1C	none
Nc1c(C(=O)Nc2ccc3c(c2)OCCO3)nnn1Cc1ccc(F)cc1	BRCA1 expr up 8.9µM
CC(=O)NC1Sc2ccccc2N=C1c1ccccc1 (stereo not drawn)	p53 reactivator inconclusive, BRCA1 expr up 10µM
Cc1ccc(CNC(=O)CSc2nnc3c(n2)[nH]c2ccccc23)cc1	TSHR antagonist -82.0
Cc1ccc(-n2nnc(-c3cccnc3Cl)n2)cc1	BRCA1 expr up 3.55µM
Cc1ccc(/C=C/C(=O)NC2CCCCCCC2)o1	GLS inh 10µM, N370S GC mod inconclusive
N#C/C(=C/c1ccncc1)c1nc2ccccc2s1	none
Cc1ccc2oc(C(=O)N3CCCCCC3)c(C)c2c1	BRCA1 expr up 5.6µM, TSHR antagonist inconclusive
CC1CCc2nc(/C(C#N)=C/c3ccncc3)sc2C1 (stereo not drawn)	BRCA1 expr up 11µM
CC(=O)Nc1nc(-c2ccccc2)c(-c2ccccc2)s1	none (no result: TCR act, GLS inh, p53 reactivator, N370S GC mod, TSHR antagonist)
CC(=O)OCC(NC(=O)C(CCCCNC(=O)OCc1ccccc1)NC(=O)OC(C)(C)C)C1OC(n2ccc(=O)[nH]c2=O)C(OC(C)=O)C1OC(C)=O (stereo not drawn)	none (no result: TCR act, GLS inh, p53 reactivator, BRCA1 expr up, TSHR antagonist)
COc1ccc(CCn2c3c(c(=O)[nH]c2=S)CN(c2ccccc2)CN3)cc1OC	none (no result: TCR act, GLS inh, p53 reactivator, N370S GC mod, TSHR antagonist)
CC1CC=CC2C1C(=O)N(Cc1ccccc1)C2c1ccc(-c2ccoc2)cc1F (stereo not drawn)	none (no result: TCR act, GLS inh, p53 reactivator, BRCA1 expr up, TSHR antagonist)
Oc1ccc(Nc2ccc3ccccc3c2)cc1	GLS inh 14.1µM, BRCA1 expr up inconclusive (no result: p53 reactivator, N370S GC mod, TSHR antagonist)
COc1ccc2sc(NC(=O)CC(C)C)nc2c1	BRCA1 expr up 5.6µM
COc1cccc(/C=C2\SC(=S)N(C(C)C(=O)NC3C=CS(=O)(=O)C3)C2=O)c1 (stereo not drawn)	p53 reactivator inconclusive, N370S GC mod 16µM
O=[N+]([O-])c1ccc2c(c1)C=C/C2=C\c1ccc(C=S)cc1	BRCA1 expr up 5.6µM (no result: TCR act, GLS inh, p53 reactivator, N370S GC mod, TSHR antagonist)
CC(=O)OCC1=C(C(=O)OC(C)(C)C)N2C(=O)[C@@H](NC(=O)Cc3ccccc3)[C@H]2SC1	none (no result: p53 reactivator, N370S GC mod, TSHR antagonist)
COc1cc2c(NC3CCN(C)CC3)nc(N3CCCN(C)CC3)nc2cc1OCc1ccccc1	none (no result: TCR act, GLS inh, p53 reactivator, N370S GC mod, TSHR antagonist)
N/C(Cc1ccc([N+](=O)[O-])cc1)=N\OC(=O)Cc1ccc(Cl)cc1	TSHR antagonist -77.3
